# Screening results as filed in PubChem.
# CYP2C9 activ: increases human cytochrome P450 2C9 activity; recombinant CYP2C9, luciferin-H conversion, luminescence; active compounds read high; factor 1 = untreated enzyme, 0 = blocked; P11712; 1.4% of 96,000 active; activation factor at 5 µM;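 active = activation factor of 2 or more for CYP2C9 at a 5 µM dose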;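 also: 0 = sulfaphenazole-blocked wells and 1 = vehicle-only wells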
# CYP2C19 inhib: human CYP2C19 inhibition; 21% of 96,000 active; inhibition, % at 5 µM; CYP2C19 Supersomes, luciferin-H EGE luminescence, 30 min; P33261;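 active = CYP2C19 inhibition above a set limit at 5 µM in the primary screen, cut at about 50% in these data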;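 also: plate controls were negative control wells for no effect and 2.5 mM tranylcypromine positive control for full effect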
# CYP2C19 act: increases human CYP2C19 enzyme activity; 96,000 tested, under 10 active; recombinant CYP2C19, luciferin-H EGE luminescence; active compounds read high; 0 = fully inhibited enzyme, 1 = untreated enzyme; activation factor at 5 µM; P33261;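 active = activation factor of at least 2 at 5 µM in the primary screen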;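 also: 0 = wells with 2.5 mM tranylcypromine and 1 = vehicle-only wells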
# Cav32 inh: inhibitors of human Cav3.2 T-type calcium channel; AID 449739; B-score at 10 µM; Cav3.2-expressing cells, Fluo-4 calcium fluorescence FDSS; active compounds read low; 4% of 100,000 active;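 active = single-dose well whose peak fluorescence ratio is a statistical outlier from its plate by either plate-standardised score or position-corrected B-score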
# CYP2C9 inhib: blocks human cytochrome P450 2C9 | P11712 | CYP2C9 Supersomes, luciferin-H conversion, luminescence | inhibition, % at 5 µM | 20% of 96,000 active;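 active = blocking of liver enzyme CYP2C9 beyond about 50% at 5 µM, limit read from the data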
# * hit, by the source's call; · = no result shown. Sampled rows, rich in hits. Any-hit rate of the full collection: about 27%.
SMILES,CYP2C9 activ,CYP2C19 inhib,CYP2C19 act,Cav32 inh,CYP2C9 inhib
CC1CCN(C(=O)C2CCC(CNS(=O)(=O)c3cccc4cccnc34)CC2)CC1 (stereo not given),2.9*,-2,1,·,-191
Cc1cc(C(=O)N2CCN(c3ncccn3)CC2)c2cc(F)ccc2n1,0.7,32,0.7,-2.6,31
COC(=O)c1ccc(=O)n(Cc2ccc3c(c2)OCO3)c1,0.6,98*,0,-0.84,40
CCOC(=O)C1=C(O)/C(=C\c2ccc(CNC(=O)C(=O)Nc3ccc(C)c(C)c3)o2)N=C1C,0.2,55*,0.4,·,83*
COC(=O)NCc1ccc(Cl)c(Cl)c1,1,64*,0.4,-1.6,3
Cc1cc(C)c(S(=O)(=O)c2ccccc2C)c(N(C)C)n1,1.2,47,0.5,·,-20
COc1cc2c(C(=O)N3CCN(c4ccccc4C)CC3)c(C)oc2cc1Br,0.3,60*,0.4,-1.5,72*
CCOC(=O)c1c(NC(=O)OC)sc2c1CCC2,1.1,1,1,-0.6,-9
Cc1cc(C)nc(NC2=NC3CCCCC3N2)n1 (stereo not given),1,-1,1,0.24,1
COc1ccc(OC)c(C(=O)c2ccccc2)c1,·,·,·,-0.37,·
Nc1ccc2[nH]ncc2c1,·,·,·,1.2,·
CCc1ccc2[nH]c(=O)c(CN(CCO)C(=O)NCc3ccccc3)cc2c1,1.1,25,0.7,-1.9,-13
O=[N+]([O-])c1c(C(Cl)Cl)nn(-c2ccccc2)c1N1CCCC1,0.6,56*,0.4,-0.65,38
COC(=O)c1cccc(NC(=O)Cn2cnc3ccccc3c2=O)c1,0,75*,0.3,0.18,98*
Cc1nn(Cc2ccccc2)c(C)c1NC(=O)CSc1nc2sc3c(c2c(=O)n1C)CCC3,·,·,·,0.54,·
COc1cc(C)c(S(=O)(=O)N2CCOCC2)cc1C,·,·,·,-0.0048,·
Cc1nc(SCC#N)c2c(C)c(C)sc2n1,1.2,-12,1.1,-0.11,-18
COc1ccc(C2C(C(=O)NCc3cccnc3)c3ccccc3C(=O)N2C)cc1OC (stereo not given),0.3,-14,1.1,-0.044,70*
O=C(CSc1ncnc2ccccc12)NCc1ccco1,·,·,·,-0.015,·
Cc1ccc(OCCn2c(=O)cnc3ccccc32)cc1,·,·,·,-2,·
N#Cc1ccc(-c2nnnn2-c2ccc3c(c2)OCO3)cc1,0.7,61*,0.4,-0.25,27
COc1ccc(/C=N/NC(=O)c2nc(-c3ccccc3)cc(-c3ccccc3)n2)cc1,0.8,16,0.8,-7.2*,15
COc1ccc(S(=O)(=O)N2CCCC2C(=O)NCc2cccs2)cc1 (stereo not given),3.1*,68*,0.3,0.98,-210
C=CCOC(=O)C1=C(C)NC(C)=C(C(=O)OCC=C)C1/C=C/c1ccccc1,·,·,·,-2.3,·
O=C(c1cc(Br)c(Br)s1)N1CCN(C/C=C/c2ccccc2)CC1,0.8,27,0.7,-3.4,17
SMILES,CYP2C9 activ,CYP2C19 inhib,CYP2C19 act,Cav32 inh,CYP2C9 inhib
CC1(C)C(=O)Nc2ccccc2N1C(=O)COC(=O)C1CCCCC1,0.4,62*,0.4,-5.6*,61*
CCN(Cc1cc2cc(OC)ccc2[nH]c1=O)C(=O)Cc1ccc(OC)cc1,0.8,43,0.6,·,19
CCc1nc2scc(-c3ccccc3)c2c(=O)n1N,1,22,0.8,0.83,4
O=C(CSc1nnc(-c2ccncc2)n1CC1CCCO1)Nc1cccc(O)c1 (stereo not given),0.3,36,0.6,-0.42,67*
O=C(c1coc2ccccc2c1=O)N1CCN(c2cccc(C(F)(F)F)c2)CC1,0.5,24,0.8,·,53*
C=CCOc1c(CNc2nccs2)cccc1OCC,0.3,98*,0,-1.4,72*
Cc1cccc(N2CCN(S(=O)(=O)c3ccc4c(c3)CCN4C(=O)CCC(=O)O)CC2C)c1 (stereo not given),0.7,13,0.9,1.7,32
O=C(Nc1ccc2c(c1)OCO2)c1ccccc1SCC(=O)N1CCCC1,0.9,45,0.6,·,10
